Measurements as given in PubChem BioAssay (EPA / NIEHS).
Inconclusive results are not listed. Activity calls are given as the source filed them. The calls were made as follows, unless noted: active = hit-call score of the fitted dose curve at least 0.9, where 1 is the maximum; inconclusive = response in the unintended direction; inactive = score below 0.9.

Columns and labels:
[1] = CCTE_Simmons_CellTiterGLO_HEK293T: Viability Assessment in CCTE's Assays for Thyroperoxidase (TPO) Inhibition, Simmons Lab (AID 2283665);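 as to AC50: cells exposed to compound for 24 h before readout; actives reduce ATP signal below DMSO vehicle meaning cytotoxicity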
Summary of the method: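 Cells were seeded overnight, then exposed to an eight-point series up to 87.5 uM final for 24 hours. CellTiter-Glo reagent was added and luminescence read after 20 min, giving ATP-based viability versus DMSO.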

[2] = STM_H9_OrnCyssISnorm_ratio: Stemina devTOX quickPredict H9 human embryonic stem cell (hESC)-based Assay for Ornithine (ORN):Cystine (CYSS) Ratio (AID 2283714)
Summary of the method: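 UPLC-HRMS of spent media: ORN/CYSS ratio of internal-standard-normalized percentages, DMSO (0.1%) baseline. Pluripotent H9 hESCs, 72h exposure, daily re-dosing with fresh media; last 24h media collected.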

[3] = CEETOX_H295R_MTT_cell_viability: Viability Assessment in the CeeTox HT-H295R MTT Assay (AID 2283718; active = hit-call score of the fitted dose curve at least 0.9, where 1 is the maximum; inactive = score below 0.9;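 as to AC50: curve fitted both ways so AC50 may mark viability loss or gain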)
Summary of the method: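 Human H295R adrenal cells, prestimulated 48 h with 10 uM forskolin, were exposed 48 h to chemicals in 0.1% DMSO. Viability was measured in the same wells by MTT (0.5 mg/ml, 4 h, 37 C), absorbance 570/650 nm, as percent of controls.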

[4] = Tanguay_ZF_120hpf_CIRC_legacy: (Legacy) Oregon State University Tanguay Lab 120 Hour Post-fertilization zebrafish Assay for Circulatory Malformation (AID 2283651)
Summary of the method: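 Embryos are dechorionated at 4 hpf, plated one per well at 6 hpf, then held under static exposure at 28C until 120 hpf. Malformations are recorded as binary calls; mortality excludes other endpoints.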

[5] = Tanguay_ZF_120hpf_SWIM_legacy: (Legacy) Oregon State University Tanguay Lab 120 Hour Post-fertilization zebrafish Assay for Swim Bladder Malformation (AID 2283654);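 also: swim bladder malformation in each larva scored yes or no under brightfield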
Summary of the method: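 Tropical 5D embryos dechorionated at 4 hpf; 1 embryo/well from 6 hpf; static, sealed, dark exposure at 28C until 120 hpf; final DMSO 0.64%; 5uM trimethyltin chloride positive control; swim bladder defect recorded yes/no; dead embryos not scored.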

[6] = Tanguay_ZF_120hpf_TRUN_legacy: (Legacy) Oregon State University Tanguay Lab 120 Hour Post-fertilization zebrafish Assay for Truncated Body (AID 2283655)
Summary of the method: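 Single dechorionated zebrafish embryos received test chemical from 6 hpf in 0.64% DMSO, kept at 28C. At 120 hpf, brightfield inspection noted any truncated body.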

[7] = Tanguay_ZF_120hpf_NC_legacy: (Legacy) Oregon State University Tanguay Lab 120 Hour Post-fertilization zebrafish Assay for Notochord and Tail Malformation (AID 2283656)
Summary of the method: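 Binary scoring of notochord distortion by brightfield microscopy; embryos dying were not scored. Wild-type Tropical 5D embryos, chorion removed, exposed singly and statically from 6 to 120 hpf, 28C, sealed, 0.64% DMSO.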

[8] = Tanguay_ZF_120hpf_TR_legacy: (Legacy) Oregon State University Tanguay Lab 120 Hour Post-fertilization zebrafish Assay for Touch Response (AID 2283667)
Summary of the method: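 Binary touch-response call at 120 hpf, analysed as gain of signal versus DMSO baseline. Wild-type 5D larvae, static exposure at 28C, 0.64% DMSO final; 5uM trimethyltin chloride as positive control.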

[9] = STM_H9_OrnithineISnorm_perc: Stemina devTOX quickPredict H9 human embryonic stem cell (hESC)-based Assay for Ornithine (ORN) Metabolite Biomarker, Normalized (AID 2283712; active = hit-call score of the fitted dose curve at least 0.9, where 1 is the maximum; inactive = score below 0.9;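 also: ornithine released into spent medium during last day measured by mass spectrometry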)
Summary of the method: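 Ornithine secreted by H9 hESCs after 72h compound treatment (daily media/compound renewal) was quantified in final-day media by UPLC-HRMS. Values are isotope-standard-normalized, expressed relative to 0.1% DMSO, fitted in positive direction.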

[10] = STM_H9_CystineISnorm_perc: Stemina devTOX quickPredict H9 human embryonic stem cell (hESC)-based Assay for Cystine (CYSS) Metabolite Biomarker, Normalized (AID 2283713; active = hit-call score of the fitted dose curve at least 0.9, where 1 is the maximum; inactive = score below 0.9)
Summary of the method: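 Cells are held undifferentiated and treated for 72h, receiving fresh medium with compound every 24h. Cystine secreted during the final day is quantified by UPLC-HRMS against a labeled spike-in, then expressed relative to the DMSO vehicle median.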

CCCCC1C(=O)N(c2ccccc2)N(c2ccccc2)C1=O
outcome [1]: inactive | outcome [2]: inactive | outcome [3]: inactive

CC(CCC(=O)O)(c1ccc(O)cc1)c1ccc(O)cc1
outcome [2]: inactive

Nc1ccc(C(=O)O)cc1
outcome [4]: inactive | outcome [5]: inactive | outcome [6]: inactive | outcome [7]: inactive | outcome [8]: inactive

CC(C)c1ccc(O)c(C(C)C)c1
AC50 [1]: 28.4 µM (active) | outcome [3]: inactive

CCOC(=O)C1=NN(c2ccc(Cl)cc2Cl)C(C)(C(=O)OCC)C1 (stereo unspecified)
outcome [3]: inactive

C=C[C@@]1(C)CC(=O)[C@]2(O)[C@@]3(C)[C@@H](O)CCC(C)(C)[C@@H]3[C@H](O)[C@H](OC(C)=O)[C@@]2(C)O1
outcome [3]: inactive

CC1(C)[C@@H]2CC[C@@]1(C)C(=O)C2
outcome [9]: inactive | outcome [10]: inactive

C=CC(=O)OCCCCCCOC(=O)C=C
outcome [3]: inactive

CCCCC/C=C\C/C=C\CCCCCCCC(=O)O
AC50 [1]: 86.4 µM (active)

COC(=O)c1ccccc1C
outcome [1]: inactive

CCCCCCCOC(=O)c1ccc(O)cc1
AC50 [1]: 35.7 µM (active)

CC(C)(C)NC(=O)[C@H]1CC[C@H]2[C@@H]3CC[C@H]4NC(=O)C=C[C@]4(C)[C@H]3CC[C@]12C
outcome [3]: inactive

O=c1c(O)c(-c2ccc(O)cc2O)oc2cc(O)cc(O)c12
outcome [1]: inactive

CN(C)c1ccc2nc3ccc(=[N+](C)C)cc-3sc2c1
AC50 [1]: 13.7 µM (active) | AC50 [2]: 2.34 µM (active) | outcome [3]: inactive

COc1ccc(-c2coc3cc(O)cc(O)c3c2=O)cc1
AC50 [1]: 86.5 µM (active) | outcome [3]: inactive

c1ccc(Nc2cccc3ccccc23)cc1
AC50 [1]: 28.4 µM (active)

Cc1ccc([N+](=O)[O-])cc1N
outcome [4]: inactive | outcome [5]: inactive | outcome [6]: inactive | outcome [7]: inactive | outcome [8]: inactive

O=C(OCc1ccccc1)c1ccc(O)cc1
AC50 [3]: 10.6 µM (active)

CCCC=C(C=O)CC
outcome [3]: inactive

O=S(=O)(O)c1ccc(N=Nc2c(O)ccc3ccccc23)cc1
AC50 [1]: 18.1 µM (active)

CCCCCCCCCCCCc1ccc(O)cc1
AC50 [1]: 11.4 µM (active)

N#Cc1ccc(C(c2ccc(C#N)cc2)n2cncn2)cc1
outcome [3]: inactive

C1CNCCN1
outcome [4]: inactive | outcome [5]: inactive | outcome [6]: inactive | outcome [7]: inactive | outcome [8]: inactive

COc1ccc(C(=O)c2ccccc2)c(O)c1
outcome [1]: inactive | outcome [2]: inactive | outcome [3]: inactive

CCCCCCCCCC[N+](C)(CCCCCCCCCC)CCC[Si](OC)(OC)OC
AC50 [1]: 16 µM (active)

N#Cc1ccc(C2CCCc3cncn32)cc1 (stereo unspecified)
outcome [3]: inactive

CCN1CN(CC)CN(CC)C1
AC50 [3]: 0.396 µM (active)

COC(=O)C=Cc1ccccc1
outcome [2]: inactive

Oc1ccccc1Cc1ccccc1O
AC50 [2]: 60.6 µM (active)

CC(C)(c1ccccc1)c1ccc(Nc2ccc(C(C)(C)c3ccccc3)cc2)cc1
AC50 [3]: 86 µM (active)

O=C(O)c1cc(O)c2ccccc2c1O
AC50 [1]: 28.6 µM (active) | outcome [3]: inactive

C/C=C/C=C/CCCCCCCO
AC50 [1]: 87.2 µM (active)

COc1ccc(C(=O)/C(Br)=C\C(=O)O)cc1
AC50 [3]: 76.4 µM (active)

CC1=NN(c2ccc(S(=O)(=O)O)cc2)C(=O)C1N=Nc1ccccc1 (stereo unspecified)
outcome [1]: inactive
